45 sequences from publication PMC7819943, “Rice protein-binding microarrays: a tool to detect cis-acting elements near promoter regions in rice” can be followed below.

Whole data set: some 68,000 sequences, median “fluorescence intensity (a.u.)” near 9,100, cut for the highest 2% near 16,000. Only a selection was taken, and the highest values are over-represented in it overall.

OsWRKY34, sequence (Q0JBA9 entry or part of it): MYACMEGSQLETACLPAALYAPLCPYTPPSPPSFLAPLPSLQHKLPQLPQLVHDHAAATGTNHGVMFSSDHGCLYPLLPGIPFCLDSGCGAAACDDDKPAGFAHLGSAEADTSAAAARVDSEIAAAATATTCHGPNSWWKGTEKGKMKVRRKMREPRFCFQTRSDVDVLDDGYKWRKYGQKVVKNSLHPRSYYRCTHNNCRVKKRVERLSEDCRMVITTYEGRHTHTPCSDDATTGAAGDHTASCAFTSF

The experiment addresses OsWRKY34 (Oryza sativa, UniProt Q0JBA9 1-250). The experiment can be described thus: protein-binding microarray (RPBM); PBS, 2% BSA, 51.3 ng/ul salmon testes DNA, 50 uM zinc acetate, 200 nM TF, 25 C, 1 h; high values mean tight binding. To be noted: protein: recombinant; tags: N-terminal polyhistidine and DsRed monomer fusion (pET32a); label: CyDye5-dUTP incorporated in the synthesized complementary strand; 3' TTTTT single-stranded linker to array surface; dsDNA, one strand shown. Put shortly:
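The binding signal for each feature is its fluorescence intensity in arbitrary units. An Axon 4000B scanner was used to read a custom Agilent array that had been made double-stranded with Cy5-dUTP primer extension, blocked with 2% BSA, incubated at 25 °C for 1 h with 200 nM protein in PBS, 2% BSA, salmon testes DNA and 50 µM zinc acetate, and washed. The protein was an N-terminal polyhistidine–DsRed transcription factor fusion from E. coli BL21-CodonPlus, purified on Ni–NTA.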
With “GGTTAGGGTTTGGGGTGGGGAGGGGTGGATGCGCGTGGGCCGGAGTCACCTAGTGCAG”, the binding signal was 21600 fluorescence intensity (a.u.). The figure for “TTAAAAAAAGTTGGGTAATTGTGGGGTTTGTTTTTTCTCCCGGAGTCACCTAGTGCAG” is 9490 fluorescence intensity (a.u.); for “GCCTTTTTTCCTTTGTCTTTTTCCGGCCCGCGTTCTTTTTCGGAGTCACCTAGTGCAG” it is 17400 fluorescence intensity (a.u.); for “ATGGTCAAACATGTGAGAAAAAGTCAACGGCGTCATCTATCGGAGTCACCTAGTGCAG” it is 19600 fluorescence intensity (a.u.). The figure for “GATTGAGTGTGCCCGTGTGAGATAGAATCTTTTTGCCCTTCGGAGTCACCTAGTGCAG” is 8930 fluorescence intensity (a.u.). In the case of “TGTACATGTGTTTGATTTTGCTTGTGGTTGCCGTGGATTTCGGAGTCACCTAGTGCAG” it was 11500 fluorescence intensity (a.u.); in that of “CTCCCTCTATCAAAAAAATGTTTGACGCCGTTGACTTTTTCGGAGTCACCTAGTGCAG”, 25600 fluorescence intensity (a.u.). Take “TTGGGAGGGTTTTTCACGTTAAATCTCGTGTCTTCTGTAACGGAGTCACCTAGTGCAG”: the binding signal was 29500 fluorescence intensity (a.u.).

For “CCGCGATCTGTTTCGTCCAGCTTAATTTGTTGCTGTTCTGCGGAGTCACCTAGTGCAG”, the binding signal is 11300 fluorescence intensity (a.u.). Regarding “CCCTATCGAACGACCACCGAAACCATCATCATTCATCACCCGGAGTCACCTAGTGCAG”, the binding signal was 9470 fluorescence intensity (a.u.). As for “CTTTTCCCCGCGGCCATCCCCGTCGCCCCACCGCCGCCGCCGGAGTCACCTAGTGCAG”, the binding signal is 11200 fluorescence intensity (a.u.). The figure for “CGCCGTTGACTTTTTCTCACATGTTTGACCATTCGTCTTACGGAGTCACCTAGTGCAG” is 42500 ± 475 fluorescence intensity (a.u.); for “TGTGTTGGTGATGTCGATGTGTGGGTGGTGGTTTTTTTTTCGGAGTCACCTAGTGCAG” it is 13800 fluorescence intensity (a.u.).

As for “ACCATAAAGCCAAGTTTCATCCATAATCCTTATTTTTCATCGGAGTCACCTAGTGCAG”, the binding signal is 8670 fluorescence intensity (a.u.).

Take “AACGGTTGCAGCTCTAATTGAGGGCTTTGTTTAGTTCATGCGGAGTCACCTAGTGCAG”: the binding signal is 8640 fluorescence intensity (a.u.).

Regarding “CCATTACCAGAACAGAACAGCAGGTTTTAACCTAACATTCCGGAGTCACCTAGTGCAG”, the binding signal was 8110 fluorescence intensity (a.u.). The figure for “TTAAAACTGAAATTATCGTATGTGCCTTGTCGCCGTGATTCGGAGTCACCTAGTGCAG” is 8090 fluorescence intensity (a.u.). The figure for “TTGACTTTTTATTAACGTTTGACCATTTGTTTTATTTAAACGGAGTCACCTAGTGCAG” is 12000 fluorescence intensity (a.u.); for “CAACAGACTCTTCCCCTTCGCTCGCTCGCCTCCTCTTTCCCGGAGTCACCTAGTGCAG” it is 8220 fluorescence intensity (a.u.).

For the sequence “TATATGTAAGCTACTTTTGTCCTATACATAAATTACTTTTCGGAGTCACCTAGTGCAG”, the binding signal is 8580 fluorescence intensity (a.u.). The figure for “TTAGTGATTTCTTGTCTCCTGATCATCTGTAGTCTGTAGACGGAGTCACCTAGTGCAG” is 8160 fluorescence intensity (a.u.); for “TGGTTGGTTTGTTGGGTTCTTTTCCTTTTTTTTGTTTCTTCGGAGTCACCTAGTGCAG” it is 26700 fluorescence intensity (a.u.). In the case of “GTAGCTCGTCGTCACTGCCCATAGTACTCTGGCTTAGCTACGGAGTCACCTAGTGCAG”, the binding signal is 8030 fluorescence intensity (a.u.). The figure for “GACCTAGCTCTGCCCTTTCTTTCTGAAATAAATAATGCATCGGAGTCACCTAGTGCAG” is 8960 fluorescence intensity (a.u.); for “TGGGCTTGGTGGAGGTGGCGGGTTTGGAGGCGGAGGTGGCCGGAGTCACCTAGTGCAG” it is 14400 fluorescence intensity (a.u.). With “TCGTTGACTTTTTAACCAACGTTTAACCATTCGTCTTATTCGGAGTCACCTAGTGCAG”, the binding signal was 18600 fluorescence intensity (a.u.). The figure for “ATACAATCTACTTGAATCGTTTTTTCTTTACTTTTCAGTTCGGAGTCACCTAGTGCAG” is 9840 fluorescence intensity (a.u.); for “AGGAGGGCGGAGGAGGTGGTGGTGGTGGTGGTGGAGAGAGCGGAGTCACCTAGTGCAG” it is 25700 fluorescence intensity (a.u.). In the case of “TGCCAAGGACTGCATCTTCATCATTGCCTGGGTGTCCACCCGGAGTCACCTAGTGCAG” it was 8700 fluorescence intensity (a.u.); in that of “ACTATTACTACCTCAGTTTTGAAATGTATGACGTTGACTTCGGAGTCACCTAGTGCAG”, 11000 fluorescence intensity (a.u.); in that of “GGTCTATGTCTCTCTGATTATTTCTTTTACTAATTGTTTGCGGAGTCACCTAGTGCAG”, 9060 fluorescence intensity (a.u.). The figure for “CTGCCTGTCCCTTTCCTGCATCCATCCATCCATCTTGATCCGGAGTCACCTAGTGCAG” is 10600 fluorescence intensity (a.u.). “GAGGTCCCGTCGCTCCGGCGAGCTCCCGCCATCCGCCTCGCGGAGTCACCTAGTGCAG”: the binding signal is 8630 fluorescence intensity (a.u.). For the sequence “TCTTCACATGCTATTTTGTGTTATTCTTGCCTATAAATGACGGAGTCACCTAGTGCAG”, the binding signal is 8310 fluorescence intensity (a.u.). The figure for “GTTTTGCACATCCGGTTTTCTCTCTCTCTCTCTCTCCTTTCGGAGTCACCTAGTGCAG” is 16700 fluorescence intensity (a.u.). In the case of “GTGTGGGTGGCAGGGTGTGTTGAGGAGGTGCCCGCGTTGCCGGAGTCACCTAGTGCAG” it was 10300 fluorescence intensity (a.u.); in that of “TTAATTTTTTTCTCATTTGTGCGTCCTATGGTCAAGCGTCCGGAGTCACCTAGTGCAG”, 8490 fluorescence intensity (a.u.). On to “TGGTTCTTTGATCTTTTAATTTTGTTTGTTTGTTTGTTTTCGGAGTCACCTAGTGCAG”, for which the binding signal was 12800 fluorescence intensity (a.u.).

“CGATTGCCATTGTTCGTGTGTTTTTTCTTGTCTCTTTCCGCGGAGTCACCTAGTGCAG”: the binding signal was 11000 fluorescence intensity (a.u.). The figure for “CCTCTCTTTCTCTCACTCTCTGTGACTCTTGTCTTTTTGTCGGAGTCACCTAGTGCAG” is 8390 fluorescence intensity (a.u.); for “TTTTTTTGCTTTTTCACTATTTTTTTATTTTGACGGACGACGGAGTCACCTAGTGCAG” it is 9300 fluorescence intensity (a.u.). The figure for “CTCTATATAAGCCCCACAATGCCCACCACCAGCTTGTCACCGGAGTCACCTAGTGCAG” is 8230 fluorescence intensity (a.u.). The figure for “AGGTTCCGGGAGGGCGGGGTGGAGCACGAGGCGGCGGTGCCGGAGTCACCTAGTGCAG” is 10600 fluorescence intensity (a.u.).

With “TGACTTTTTCTCACATGTTTGACCATTCGTCTTATTCAAACGGAGTCACCTAGTGCAG”, the binding signal is 10900 ± 914 fluorescence intensity (a.u.). The figure for “GATGGCTTCGATTTGCTGTGTTACTTCTTTTTTCTAGTTTCGGAGTCACCTAGTGCAG” is 16900 fluorescence intensity (a.u.).
